# Results taken from PubChem BioAssay (NCATS).
# Records with an inconclusive call do not appear. A call without a number means that no potency is given here. Calls of active or inactive are those of the source. Calls follow the shape of the dose curve; as a rule, active = well fitted activation curve with a large enough effect in the main read-out, with a control signal flat (not every such curve was filed as active); inconclusive = small, poorly fitted or top-dose-only effect, or effect the other way, or a change in a side signal; inactive = flat fitted curve, though single readings scatter.
# Target: 3',5'-cyclic-AMP phosphodiesterase 4B (Homo sapiens) (UniProt Q07343)
# Sequence (Q07343 whole entry, looked up): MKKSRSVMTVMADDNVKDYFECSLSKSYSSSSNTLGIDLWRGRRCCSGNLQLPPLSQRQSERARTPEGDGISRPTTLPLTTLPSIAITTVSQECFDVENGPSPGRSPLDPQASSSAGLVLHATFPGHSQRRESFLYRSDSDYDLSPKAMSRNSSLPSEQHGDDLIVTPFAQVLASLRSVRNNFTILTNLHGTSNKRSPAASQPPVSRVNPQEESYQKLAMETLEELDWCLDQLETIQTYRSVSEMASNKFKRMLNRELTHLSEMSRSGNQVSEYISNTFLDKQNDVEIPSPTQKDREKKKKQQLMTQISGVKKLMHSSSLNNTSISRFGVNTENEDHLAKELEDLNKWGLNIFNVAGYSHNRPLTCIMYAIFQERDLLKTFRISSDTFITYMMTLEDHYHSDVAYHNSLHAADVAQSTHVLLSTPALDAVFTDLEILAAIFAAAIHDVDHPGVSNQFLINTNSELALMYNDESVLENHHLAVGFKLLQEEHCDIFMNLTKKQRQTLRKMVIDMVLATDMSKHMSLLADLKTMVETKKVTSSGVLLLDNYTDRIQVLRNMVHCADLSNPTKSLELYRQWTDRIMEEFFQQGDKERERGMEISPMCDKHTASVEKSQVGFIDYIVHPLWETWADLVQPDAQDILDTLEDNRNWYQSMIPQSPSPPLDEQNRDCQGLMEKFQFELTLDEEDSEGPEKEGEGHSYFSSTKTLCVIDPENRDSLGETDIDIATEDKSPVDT
# Experiment: qHTS Assay for Inhibitors of PDE-IV (AID 607)
# Conditions: HEK293 ACTOne CNG channel cells, membrane potential fluorescence; series mostly up to 22.9 µM
# Outline: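 Cell-based read-out of cAMP via a modified cyclic nucleotide-gated channel and membrane potential dye (535/590 nm) in HEK293 cells expressing PDE4 endogenously. Compounds tested up to 22.9 uM final; 100 uM RO 20-1724 reference.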
# Potency is read from the fitted curve at half-maximal effect.
row,Structure (SMILES),Potency
1,CC(C)[C@@H](CC(=O)N[C@@H]1CCCC[C@H]1C(=O)N[C@H](CC(=O)N[C@@H](CCC(=O)O)CC(=O)O)Cc1ccccc1)NC(=O)C[C@H](Cc1ccccc1)NC(=O)[C@@H]1CCCC[C@H]1N,inactive
2,CC(C)[C@@H](CC(=O)N[C@@H]1CCCC[C@H]1C(=O)N[C@H](CC(=O)N[C@@H](CCC(=O)O)CC(=O)O)Cc1ccccc1)NC(=O)C[C@H](Cc1ccccc1)NC(=O)[C@@H]1CNCC[C@H]1N,inactive
3,CC(C)C[C@@H](CC(=O)N[C@@H](CCCN)CC(=O)N[C@@H]1CCNC[C@H]1C(=O)N[C@H](CC(=O)N[C@@H](CCC(=O)O)CC(=O)O)CC(C)C)NC(=O)[C@@H]1CNCC[C@H]1N,inactive
4,CC(C)C[C@@H](CC(=O)N[C@H](CC(=O)N[C@@H]1CCCC[C@H]1C(=O)N[C@H](CC(=O)N[C@@H](CCC(=O)O)CC(=O)O)Cc1ccccc1)C(C)C)NC(=O)[C@@H]1CNCC[C@H]1N,inactive
5,CC(C)C[C@@H](CC(=O)N[C@@H](CCCN)CC(=O)N[C@@H]1CCNC[C@H]1C(=O)N[C@H](CC(=O)N[C@@H](CCC(=O)O)CC(=O)O)Cc1ccccc1)NC(=O)[C@@H]1CNCC[C@H]1N,inactive
6,CC(C)[C@@H](CC(=O)N[C@@H]1CCCC[C@H]1C(=O)N[C@H](CC(=O)N[C@@H](CCC(=O)O)CC(=O)O)Cc1ccccc1)NC(=O)C[C@H](Cc1c[nH]c2ccccc12)NC(=O)[C@@H]1CNCC[C@H]1N,inactive
7,NCCC[C@@H](CC(=O)N[C@@H]1CCNC[C@H]1C(=O)N[C@H](CC(=O)N[C@@H](CCC(=O)O)CC(=O)O)Cc1c[nH]c2ccccc12)NC(=O)C[C@H](Cc1ccccc1)NC(=O)[C@@H]1CCCC[C@H]1N,inactive
8,NCCC[C@@H](CC(=O)N[C@@H]1CCCC[C@H]1C(=O)N[C@H](CC(=O)N[C@@H](CCC(=O)O)CC(=O)O)Cc1ccccc1)NC(=O)C[C@H](Cc1c[nH]c2ccccc12)NC(=O)[C@@H]1CNCC[C@H]1N,1.58 µM (active)
9,CC(C)C[C@@H](CC(=O)N[C@@H](CCCN)CC(=O)N[C@@H]1CCNC[C@H]1C(=O)N[C@H](CC(=O)N[C@@H](CCC(=O)O)CC(=O)O)CC(C)C)NC(=O)[C@@H]1CCCC[C@H]1N,inactive
10,CC(C)C[C@@H](CC(=O)N[C@H](CC(=O)N[C@@H]1CCCC[C@H]1C(=O)N[C@H](CC(=O)N[C@@H](CCC(=O)O)CC(=O)O)Cc1ccccc1)C(C)C)NC(=O)[C@@H]1CCCC[C@H]1N,inactive
11,NCCC[C@@H](CC(=O)N[C@@H]1CCNC[C@H]1C(=O)N[C@H](CC(=O)N[C@@H](CCC(=O)O)CC(=O)O)Cc1ccccc1)NC(=O)C[C@H](Cc1ccccc1)NC(=O)[C@@H]1CCCC[C@H]1N,inactive
12,CC(C)C[C@@H](CC(=O)N[C@@H](CCCN)CC(=O)N[C@@H]1CCNC[C@H]1C(=O)N[C@H](CC(=O)N[C@@H](CCC(=O)O)CC(=O)O)Cc1ccccc1)NC(=O)[C@@H]1CCCC[C@H]1N,inactive
13,CC(C)C[C@@H](CC(=O)N[C@@H](CCCN)CC(=O)N[C@@H]1CCCC[C@H]1C(=O)N[C@H](CC(=O)N[C@@H](CCC(=O)O)CC(=O)O)CC(C)C)NC(=O)[C@@H]1CNCC[C@H]1N,inactive
14,CC(C)C[C@@H](CC(=O)N[C@H](CC(=O)N[C@@H]1CCNC[C@H]1C(=O)N[C@H](CC(=O)N[C@@H](CCC(=O)O)CC(=O)O)Cc1c[nH]c2ccccc12)C(C)C)NC(=O)[C@@H]1CCCC[C@H]1N,inactive
15,NCCC[C@@H](CC(=O)N[C@@H]1CCCC[C@H]1C(=O)N[C@H](CC(=O)N[C@@H](CCC(=O)O)CC(=O)O)Cc1ccccc1)NC(=O)C[C@H](Cc1c[nH]c2ccccc12)NC(=O)[C@@H]1CCCC[C@H]1N,inactive
